Compound activity: PubChem BioAssay, The Scripps Research Institute Molecular Screening Center
In the library only some 4.8% were active in any assay of this set; here they are far more common.
hcDAF12 agonist: H. contortus DAF-12 nuclear receptor activators, primary screen, cell-based, luminescence, HEK293, lit1-tk-luc reporter; HEK293 hcDAF-12 lit1-tk-luc reporter; 0% DMSO, 100% Δ7-dafachronic acid; 1.4% of 370,000 active; activation, % at 6.8 µM;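 active = activation above the mean of all tested compounds plus 3 SD, cut at about 5.5% in these data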;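 also: 100% = response to 3 µM Δ7-dafachronic acid high control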
DAX1 inh-1: DAX1 (NR0B1) inhibitors on StAR promoter, primary screen, cell-based, luminescence, SF-1 (NR5A1), full-length DAX-1. HEK293T StAR-luciferase reporter, SF-1/DAX-1 repression relief. inhibition, % at 6.8 µM. 1.1% of 370,000 active. AID 652010, 2013;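 active = inhibition above the mean over all tested compounds plus 3 SD, cut at about 3.6% in these data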;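 also: 0% = DAX-1 cells with DMSO and 100% = cells lacking DAX-1 with DMSO; higher inhibition means more luminescence from relief of DAX-1 repression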
ssDAF12 agonist: S. stercoralis DAF-12 nuclear receptor activators, primary screen, cell-based, luminescence, HEK293, GRIP1 co-expression, lit1-tk-luc | Nuclear hormone receptor DAF-12 (Strongyloides stercoralis) | HEK293 ssDAF-12/GRIP1 lit1-tk-luc reporter; % of 3 µM dafachronic acid response | activation, % at 6.8 µM | 1% of 370,000 active | AID 652126, 2013;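 active = activation above the mean over all tested compounds plus 3 SD, cut at about 0.9% in these data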;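 also: 0% = DMSO-only wells and 100% = 3 µM delta7-dafachronic acid wells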
hgDAF12 agonist: H. glycines DAF-12 receptor agonists, primary screen, cell-based, luminescence, HEK293, GAL4 fusion, UAS-luciferase; Nuclear hormone receptor DAF-12 (Heterodera glycines), GAL4 fusion; HEK293 GAL4-hgDAF12 UAS-luciferase reporter, agonist luminescence; normalized to butyrate control; activation, % at 6.8 µM; 1.8% of 370,000 active;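 active = activation above a cutoff set at the mean of all screened compounds plus 3 SD, cut at about 10% in these data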;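 also: 0% = DMSO wells and 100% = sodium butyrate wells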
DAX1 inh-2: DAX1 (NR0B1) inhibitors, primary screen, cell-based, HEK293, Gal4-DAX1, luciferase luminescence. HEK293 Gal4-DAX1 luciferase reporter. Nuclear receptor subfamily 0 group B member 1 (Homo sapiens), P51843. 0.99% of 340,000 active. inhibition, % at 6.75 µM;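 active = inhibition above the mean over all tested compounds plus 3 SD, cut at about 4.2% in these data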;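 also: 0% = DAX1-transfected cells with DMSO and 100% = empty-vector control cells with DMSO; inhibition shows as a rise in luminescence from relieved DAX1 repression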
Target sequence (P51843 207-470 limits assumed): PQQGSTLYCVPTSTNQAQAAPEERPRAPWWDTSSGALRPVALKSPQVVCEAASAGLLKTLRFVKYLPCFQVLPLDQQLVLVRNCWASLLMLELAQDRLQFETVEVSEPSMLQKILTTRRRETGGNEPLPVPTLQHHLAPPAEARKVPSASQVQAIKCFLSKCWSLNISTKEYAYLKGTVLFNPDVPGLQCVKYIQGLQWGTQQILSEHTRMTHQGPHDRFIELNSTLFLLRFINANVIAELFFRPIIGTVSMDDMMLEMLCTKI
SMARCA2 activ: SMARCA2 (BRM) function activators, primary screen, cell-based, luminescence, high throughput; MG213 cells, MMTV-luciferase reporter, dexamethasone, overnight; AID 652017, 2013; 1% of 370,000 active; activation, % at 9.1 µM; in the data active = activation above about 7.8%;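 also: 0% = vehicle wells and 100% = reference activator wells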
* hit, by the source's call.

Cc1ccc(C(=O)CSc2nnc3ccccn23)c(C)c1 was read as hcDAF12 agonist 5.7*, DAX1 inh-1 4.4*, ssDAF12 agonist 0, hgDAF12 agonist 11*, DAX1 inh-2 1 and SMARCA2 activ 2.
For COC(=O)CCCn1cc(CN2CC=CS2(=O)=O)nn1 the results were hcDAF12 agonist 0, DAX1 inh-1 0, ssDAF12 agonist -1, hgDAF12 agonist 4 and SMARCA2 activ -1.
Cc1ccc(N(CC(=O)NCC2CCCO2)C(=O)Cn2nnc(-c3cccs3)n2)cc1 (stereo unspecified) was read as hcDAF12 agonist 5.6*, DAX1 inh-1 3, ssDAF12 agonist 1.1*, hgDAF12 agonist 12*, DAX1 inh-2 -1 and SMARCA2 activ 2.
Oc1cc(O)cc(C=Cc2ccc(O)c(O)c2)c1 was read as hcDAF12 agonist 4, DAX1 inh-1 4.3*, ssDAF12 agonist 0, hgDAF12 agonist 10 and SMARCA2 activ -2.
Screening COc1c(C(C)(C)C)cc(S(=O)(=O)N2c3ccccc3C[C@H]2C)cc1C(C)(C)C returned hcDAF12 agonist 0, ssDAF12 agonist -2 and hgDAF12 agonist -4.
`Cc1cc(F)ccc1C(O)c1ncc(-c2ccc3ccccc3c2)[nH]1` (stereo unspecified) gave hcDAF12 agonist -1, DAX1 inh-1 3.7*, ssDAF12 agonist 0, hgDAF12 agonist -1 and SMARCA2 activ -4.
For COc1ccc(CCNC(=O)CN2C(=O)C(=O)N(C3CCCC3)C2=O)cc1OC the results were hcDAF12 agonist 0, DAX1 inh-1 1, ssDAF12 agonist 1.3*, hgDAF12 agonist 1, DAX1 inh-2 0 and SMARCA2 activ 1.
`COc1ccc(-c2nnc(SCc3cccc(C)c3)n2N)cc1` gave hcDAF12 agonist -1, DAX1 inh-1 1, ssDAF12 agonist -1, hgDAF12 agonist -2, DAX1 inh-2 0 and SMARCA2 activ -2.
Screening Cc1ccc(N(CC(=O)N/N=C/c2cccc(Br)c2)S(C)(=O)=O)cc1 returned hcDAF12 agonist 4, DAX1 inh-1 0, ssDAF12 agonist 1.4*, hgDAF12 agonist 4, DAX1 inh-2 0 and SMARCA2 activ 1.
CC(C)(C)c1cc(NC(=O)C2CCCO2)no1 (stereo unspecified) was read as hcDAF12 agonist 2, DAX1 inh-1 1, ssDAF12 agonist 1.4*, hgDAF12 agonist 8, DAX1 inh-2 1 and SMARCA2 activ 5.
CC/C(C)=N/N1C(=O)c2ccccc2NC1(C)CC (stereo unspecified) was read as hcDAF12 agonist 1, DAX1 inh-1 0, ssDAF12 agonist -1, hgDAF12 agonist 7, DAX1 inh-2 6.2* and SMARCA2 activ 2.
`Cc1ccc(SCC(=O)Nc2nccs2)cc1` gave hcDAF12 agonist 1, DAX1 inh-1 1, ssDAF12 agonist -1, hgDAF12 agonist 4, DAX1 inh-2 0 and SMARCA2 activ 7.8*.
Cc1ccc2nc(-c3ccccc3)c(Cc3ccsc3)n2c1 was read as hcDAF12 agonist 1, DAX1 inh-1 3, ssDAF12 agonist 2.1*, hgDAF12 agonist 10 and SMARCA2 activ 4.
`Cc1ccc(C(=O)COC(=O)CNC(=O)c2ccc(N3C(=O)c4ccccc4C3=O)cc2)cc1C` gave hcDAF12 agonist 1, DAX1 inh-1 0, ssDAF12 agonist -1, hgDAF12 agonist 0, DAX1 inh-2 1 and SMARCA2 activ -3.
`Cc1ccc(-c2c(NC(=O)c3ccccc3)nc3ncccn23)cc1` gave hcDAF12 agonist 1, DAX1 inh-1 0, ssDAF12 agonist -1, hgDAF12 agonist 2 and SMARCA2 activ 5.
